Assay outcomes: PubChem BioAssay, National Center for Advancing Translational Sciences (NCATS)
Only some compounds are listed: those with a hit (about 7.3% of all), similar ones and a draw of the others.
HCMV antiviral = inhibitors of human cytomegalovirus; HFF cells, HCMV-luciferase reporter, 72 h; hits give low values; activity change, negative = inhibition, % at 57.5 µM; actives 4.5% (n = 410,000); in the data active = activity change below about -60%; inconclusive = no clear call, values can overlap the other calls; inactive = above about -39%
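Luciferase read-out from HCMV-luciferase-infected HFFs (MOI 1 PFU/cell) 72 h post infection at 37C; compounds added after 16 h cell attachment; activity normalized between buffer-only basal and Salinomycin (10uM) inhibitor controls.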
Vaccinia Venus = inhibitors of vaccinia virus (Venus reporter); actives 0.46% (n = 330,000); Potency, µM (titrated, usually from 36.5 µM), without a hit: at the highest dose activity change, negative = inhibition, hits mostly inhibitors; AID 720580; Vaccinia virus Venus reporter expression, fluorescence; calls by dose curve; tested in A549 cells; also: potency is read from the fitted curve at half-maximal effect; nearly all actives have a fitted effect of over 30% in size
FMDV inh = antivirals against foot and mouth disease virus; FMDV antiviral cell-based qHTS; actives 1.2% (n = 410,000); Potency, µM (titrated, usually from 57.9 µM), for the others: at the top dose activity change, negative = inhibition, usual class: inhibitors; calls by dose curve; tested in HEK293T cells; also: read-out not given here; potency is read from the fitted curve at half-maximal effect; nearly all actives have a fitted effect of over 45% in size
VACV mCherry inh = vaccinia inhibition (mCherry reporter). actives 0.63% (n = 310,000). Vaccinia virus mCherry reporter infection, fluorescence. Potency, µM (top dose mostly 36.5 µM), for the others: at the highest dose activity change, negative = inhibition, actives largely listed as inhibitors; calls by dose curve; tested in A549 cells; also: potency is read from the fitted curve at half-maximal effect; nearly all actives have a fitted effect of over 35% in size
HCV inh = HCV inhibition. Huh7.5.1 HCVcc-Cre infection, luciferase reporter, 44 h. Potency, µM (series often up to 41.8 µM), without a hit: at the highest dose activity change, negative = inhibition, most hits filed as inhibitors. actives 3.4% (n = 340,000); active = well fitted inhibition curve with a large enough effect; inconclusive = small, poorly fitted or top-dose-only effect, or another doubt; inactive = no such curve, though single readings can be large or run the other way; also: potency is read from the fitted curve at half-maximal effect
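Compounds are dispensed onto cells plated 4 h earlier at 1,000 per well, with HCVcc-Cre virus (about 0.5 moi) added next. Following 44 h of culture, luminescent signal is measured for 15 sec after 15 min with substrate at room temperature.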
Starred values were filed as active, the others as inactive; i = inactive; ? = inconclusive; nt = not tested or not shown; ! = a repeat was not active; [ ] = dose if it differs, or a comment. % is scaled to controls: 0 for no effect and ±100 for the full control effect.

SMILES	HCMV antiviral	Vaccinia Venus	FMDV inh	VACV mCherry inh	HCV inh
O=C1NC(=S)NC(=O)C1=Cc1c(Cl)cccc1Cl	-61*	-8%	20µM*	-4%	10%
CCc1ccc(OCC(=O)N(Cc2ccco2)Cc2ccco2)cc1	-3	-12%	-12%	-6%	nt
Clc1ccc(-c2c[n+](Cc3ccc(Cl)c(Cl)c3)c3n2CCC3)cc1	nt	nt	nt	nt	4%
Cc1cc(Nc2cccc(F)c2)nc(NCc2ccccc2)n1	10	?	?	13µM*	?
CC(=O)c1ccc(NC(=O)c2cnn3c2NC(=C2CC2)C=C3C(F)F)cc1	nt	-16%	nt	-5%	nt
CCC/C=N/NC(=O)c1ccccc1O	-29	-10%	21%	-13%	-2%
CCCCSc1nc2c(cc1C#N)CCC2	15	-1%	19%	i	22µM*
O=C(CCc1ccccc1)N1CCc2c([nH]c3ccccc23)C1c1ccc(Cl)cc1 (configuration not stated)	-68*	3%	-22%	-8%	nt
Cc1ccc2nc(N3CCN(C(=O)C4COc5ccccc5O4)CC3)sc2c1 (configuration not stated)	59	-14%	16%	-11%	nt
CCc1ccc(C2=NN(CCC(=O)NCCc3ccccc3)C(=O)CC2)cc1	-19	-9%	-12%	-11%	nt
COc1ccc2[nH]cc(CCNC(=O)c3ccccc3Cl)c2c1	-84*	-4%	9%	?	5%
O=C(CSc1nc(-c2ccco2)cc(C(F)(F)F)n1)Nc1ccc2c(c1)OCO2	?	?	?	?	3.5µM*
COc1ccc(-n2c(=S)[nH]c3cc(C(=O)Nc4ccc(C)c(F)c4)ccc3c2=O)c(OC)c1	-76*	?	-17%	i	11µM*
Clc1cc2nc3ccccn3c2cc1Cl	15	-19%	-10%	nt	25µM*
Cc1csc(=Nc2cccnc2)n1Cc1ccco1	-34	-15%	-23%	-5%	0.56µM*
COc1ccc(CNC(=O)O[C@H]2CC[C@@]34CCCN3C(=O)CCC[C@H]4[C@H]2Cc2ccccc2)cc1OC	10	nt	nt	nt	nt
CN1CCN(CCCNC(=O)c2ccc(/C=C3\Oc4ccccc4N(Cc4ccccc4F)C3=O)cc2)CC1	-30	nt	-2%	nt	14µM*
COc1cc([N+](=O)[O-])ccc1NC(=O)CC1SC(=Nc2ccc(F)cc2)N(CCC2=CCCCC2)C1=O (configuration not stated)	-99*	1%	?	-9%	?
CCC(C)(C)NC(=O)C(c1ccc(OC)cc1)N(Cc1ccccc1)C(=O)CCC(=O)Nc1cc(C)on1 (configuration not stated)	-26	9%	51%	-8%	-11%
COc1ccc(CCC(=O)N2CCN(c3cccc(C)c3C)CC2)cc1	-80*	-11%	-6%	-12%	-26%
Cc1ccc(/C=N/NC(=O)C2COc3ccccc3O2)s1 (configuration not stated)	-76*	?	63%	?	2%
CN1C2CCC1/C(=C\c1ccccc1)C(=O)/C2=C\c1ccccc1	-66*	nt	?	nt	13µM*
S=c1[nH]nc(-c2ccncc2)n1/N=C/C(Cl)=C\c1ccccc1	-87*	nt	-11%	nt	-13%
O=C(O)c1cccc(N2C(=O)c3ccc(C(=O)c4cccc([N+](=O)[O-])c4)cc3C2=O)c1	-21	17%	-4%	-19%	4%
Cc1ccc(NC(=O)Nc2c[nH]c(=O)[nH]c2=O)c(Cl)c1	-2	-5%	-15%	-6%	nt
SMILES	HCMV antiviral	Vaccinia Venus	FMDV inh	VACV mCherry inh	HCV inh
CN(C)CCNC(=O)c1ccccc1	-25	nt	-18%	nt	6%
O=C(CSc1nnc(COc2cccc3cccnc23)o1)c1ccc(F)cc1	-17	-13%	nt	i	10µM*
O=C(Nc1ccc(N2CCCCCC2)cc1)c1ccccc1Cl	58	-10%	0%	?	?
Cc1ccc(NC(=O)Cn2cc(C(=O)c3ccccc3)c3ccccc32)cc1	-91*	-13%	?	-11%	nt
NC(=O)COc1ccc(C(=O)/C=C2/C(=O)Nc3ccccc32)cc1	-19	-21%	?	-22%	3%
COc1cc(/C=C/c2cccc[n+]2C)ccc1OCC(=O)Nc1ccccc1C	?	3%	2%	-14%	6%
COc1ccc(OCC(O)Cn2c(=N)n(CCN3CCCCC3)c3ccccc32)cc1 (configuration not stated)	-8	-20%	-27%	-27%	?
COc1cc(/C=N/NC(=O)c2cc(-c3cccc(OC(C)C)c3)nc3ccccc23)ccc1O	-61*	12%	-25%	?	?
O=C(CNC(=O)c1cccs1)c1ccc(Cl)cc1	35	3%	2%	i	-1%
C/C(=N\NC(N)=S)C1(C)CCCCC1	-61*	?	-4%	?	-4%
CCC(C(=O)Nc1ccc(C)c(Cl)c1)n1c(=O)c(-c2ccccc2NC(C)=O)nc2ccccc21 (configuration not stated)	-97*	-14%	?	-22%	nt
O=C(OCc1cccc(Cl)c1)c1cc(S(=O)(=O)N2CCCCC2)ccc1N1CCOCC1	-35	-30%	-27%	-11%	11µM*
COc1cc(/C=C(\C#N)c2nc3ccccc3[nH]2)ccc1OCc1cccc(C(F)(F)F)c1	-87*	?	-27%	-29%	nt
COc1ccc(N2CCN(C(CNS(=O)(=O)c3ccc(OC)c(C)c3)c3ccco3)CC2)cc1 (configuration not stated)	-28	-16%	-3%	-15%	nt
CCc1ccccc1N(CC)C(=O)Cn1nc(Cc2ccncc2)c2ccccc2c1=O	-72*	-14%	-10%	-16%	nt
O=C(CN1CCOCC1)c1ccc2ccccc2c1	nt	-10%	nt	-19%	nt
O=C1NC[C@H](c2ccccc2)N(CCCCC2CCCCC2)C1=O	-4	?	-23%	2.2µM*	nt
CCCCNc1ccc(/C=C2\C=Cc3ccccc32)cc1	nt	6%	nt	18%	nt
O=C(Nc1nc2ccc(Cl)cc2s1)C1CC1	-23	nt	27%	nt	8.9µM*
O=C1CCC(C(=O)N2CCCO2)CN1Cc1cccc(C(F)(F)F)c1 (configuration not stated)	-12	-7%	31%	-14%	16%
COc1ccc(Cn2ccnc2SCC(=O)NCc2ccccc2)cc1	68	-20%	13%	-10%	nt
Cc1sc2ccccc2[n+]1CCCCBr	nt	?	nt	7.1µM*	nt
Cc1cc(N2CCN(c3cccc(C(F)(F)F)c3)CC2)n2ncnc2n1	-17	-21%	0%	nt	8%
CCc1ccccc1NC(=O)CNC(=O)c1ccc(S(=O)(=O)NCc2ccco2)cc1	-102*	-1%	32%	-3%	nt
O=C(Nc1ccccc1)Nc1ccc(F)cc1F	-17	nt	40%	nt	-13%
N/C(=N\OC(=O)C1CCCCC1)c1ccc(Cl)cc1	-1	nt	42%	nt	25%
Cc1cc(N2CCN(C)CC2)nc2ccc(NC(=O)c3cccnc3Cl)cc12	28	-16%	-2%	-14%	?
COc1ccc(-c2nc3c(c(=O)[nH]c(=O)n3Cc3ccccc3)n2Cc2ccccc2)cc1	?	nt	?	nt	13µM*
COc1ccc2c(c1)c(C)cc[n+]2Cc1ccccc1	-85*	nt	?	nt	-17%
